Laboratory results: PubChem BioAssay (Tox21)
Results filed as inconclusive are left out. A call without a number means that no potency is given here. Some structures have more than one record in an assay (separate samples or runs), and their calls can disagree. Active and inactive are the calls of the source. Unless noted, calls come from the whole dose curve.

Key:
[1] = Nuclear factor erythroid 2-related factor 2/antioxidant responsive element (Nrf2/ARE) small molecule agonists: qHTS cell viability counter screen in human keratinocytes (AID 1919968; active = well fitted curve in the direction sought with a large enough effect in the repeat runs; an effect the other way counts as inactive or inconclusive; note: nearly all actives have a fitted effect of over 55% in size)
How it was run: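 Cytotoxicity was multiplexed with the Nrf2/ARE luciferase assay in the same wells. Stably transfected HaCaT keratinocytes were treated with test compounds for 23 h at 37 C. Cell viability was then measured by CellTiter-Fluor fluorescence.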

[2] = Nuclear factor erythroid 2-related factor 2/antioxidant responsive element (Nrf2/ARE) small molecule agonists: luciferase reporter gene qHTS assay in human keratinocytes (AID 1919969); note: nearly all actives have a fitted effect of over 35% in size; note: potency is the fitted concentration of half-maximal effect
[3] = biological target: KiSS-1 receptor (Homo sapiens) (UniProt Q969F8); experiment: Human kisspeptin (KISS1R) small molecule agonists, calcium flux assay in KISS1R-HEK293 cells (AID 1920064; active = well fitted curve in the direction sought with a large enough effect in the repeat runs; an effect the other way counts as inactive or inconclusive)
Chain of KiSS-1 receptor (Homo sapiens) (Q969F8 whole entry, looked up): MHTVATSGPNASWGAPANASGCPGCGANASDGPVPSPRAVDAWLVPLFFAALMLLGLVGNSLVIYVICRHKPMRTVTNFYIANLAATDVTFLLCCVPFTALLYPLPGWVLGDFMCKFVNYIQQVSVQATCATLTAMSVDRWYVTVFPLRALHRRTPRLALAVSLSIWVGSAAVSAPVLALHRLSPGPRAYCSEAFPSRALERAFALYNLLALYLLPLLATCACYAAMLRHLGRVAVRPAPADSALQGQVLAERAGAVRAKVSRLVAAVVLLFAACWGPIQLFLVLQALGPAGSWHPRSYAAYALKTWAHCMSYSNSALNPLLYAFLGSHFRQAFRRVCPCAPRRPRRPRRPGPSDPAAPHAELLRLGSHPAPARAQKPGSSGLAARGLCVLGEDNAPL
How it was run: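 Agonist activity is monitored as intracellular calcium rise in engineered HEK293 cells carrying human KISS1R. Cells are dye-loaded for 1 h at 37 C before compound addition, and fluorescence is recorded for 3 min.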

[4] = G protein-coupled receptor (GPCR) small molecule agonists, calcium flux assay: HEK293 wild type cell line counter screen (AID 1920065)
How it was run: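 Seed cells, incubate 18 h (37 C, 5% CO2); add calcium dye, 1 h at 37 C; pin-transfer compounds, ATP control or DMSO; read fluorescence 480/540 nm each second for 3 min.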

[5] = p53 small molecule agonists, cell-based qHTS assay with human liver microsomes (AID 1963577)
How it was run: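 p53RE-bla reporter cells were pre-incubated 5 h at 37 C, then treated with compounds plus human liver microsomes (0.5 mg/mL final) and NADPH (0.5 mg/mL final) for 16 h at 37 C. Beta-lactamase activity was read by LiveBLAzer fluorescence after 2 h at room temperature.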

[6] = p53 small molecule agonists, cell-based qHTS assay with rat liver microsomes (AID 1963578)
How it was run: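 p53RE-bla cells were exposed to compounds together with rat liver microsomes (0.5 mg/mL final) and NADPH (0.5 mg/mL final) for 16 h at 37 C, then read by LiveBLAzer beta-lactamase fluorescence after 2 h at room temperature.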

[7] = p53 small molecule agonists, cell-based qHTS assay with human liver microsomes: qHTS cell viability counter screen (AID 1963579); note: nearly all actives have a fitted effect of over 45% in size
How it was run: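 p53RE-bla cells (4,000/well) were pre-incubated 5 h at 37 C, then given compounds in DMSO plus human liver microsomes (0.5 mg/mL final) and NADPH (0.5 mg/mL final) for 16 h at 37 C. Viability was read by CellTiter-Glo luminescence.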

[8] = p53 small molecule agonists, cell-based qHTS assay with rat liver microsomes: qHTS cell viability counter screen (AID 1963580); note: nearly all actives have a fitted effect of over 45% in size
How it was run: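 Counter screen for cytotoxicity under metabolic activation: rat liver microsomes and NADPH, 0.5 mg/mL final each, added with compounds to p53RE-bla HCT-116 cells; 16 h at 37 C, then ATP luminescence read.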

[9] = p53 small molecule agonists, cell-based qHTS assay (AID 1963582; active = well fitted activation curve with a large enough effect in the signal ratio in the repeat runs, not every such curve was filed as active; the % refers to the signal ratio)
How it was run: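 Cells carrying a p53-responsive bla reporter are treated with test compounds for 16 h at 37 C; beta-lactamase activity is then detected with LiveBLAzer B/G FRET substrate after 2 h at room temperature.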

[10] = biological target: 5-hydroxytryptamine receptor 2A (Homo sapiens) (UniProt P28223); experiment: 5-hydroxytryptamine receptor 2A (HTR2A) small molecule antagonists, cell-based qHTS assay (AID 1963586); note: nearly all actives have a fitted effect of over 45% in size
Chain of 5-hydroxytryptamine receptor 2A (Homo sapiens) (P28223 whole entry, looked up): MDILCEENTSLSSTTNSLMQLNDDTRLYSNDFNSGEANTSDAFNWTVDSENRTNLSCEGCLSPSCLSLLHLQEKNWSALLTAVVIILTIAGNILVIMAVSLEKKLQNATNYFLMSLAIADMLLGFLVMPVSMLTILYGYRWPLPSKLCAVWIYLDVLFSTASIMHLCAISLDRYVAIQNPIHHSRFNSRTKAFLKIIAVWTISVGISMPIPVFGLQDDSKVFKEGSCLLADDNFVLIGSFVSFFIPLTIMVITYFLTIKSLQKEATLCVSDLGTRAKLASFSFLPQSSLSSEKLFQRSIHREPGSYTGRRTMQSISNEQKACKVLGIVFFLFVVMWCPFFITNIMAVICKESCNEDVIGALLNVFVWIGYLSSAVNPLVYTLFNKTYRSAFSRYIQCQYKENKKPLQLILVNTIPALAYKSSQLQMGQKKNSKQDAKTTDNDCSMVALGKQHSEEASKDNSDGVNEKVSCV
How it was run: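 CHO cells stably expressing human HTR2A were plated for 18 h at 37 C, then loaded with calcium dye for 1 h. Compounds were preincubated 5 min at room temperature before DOI (4 nM solution) was added. Kinetic fluorescence was read for 3 min.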

[11] = biological target: 5-hydroxytryptamine receptor 2A (Homo sapiens) (UniProt P28223); experiment: 5-hydroxytryptamine receptor 2A (HTR2A) small molecule agonists, cell-based qHTS assay (AID 1963587); note: nearly all actives have a fitted effect of over 30% in size
How it was run: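 HTR2A-CHO cells, plated 18 h at 37 C/5% CO2, dye-loaded 1 h at 37 C; compounds in DMSO added by pin tool (agonist mode). Intracellular calcium flux read as kinetic fluorescence on FDSS over 2 min at 1 s intervals.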

[12] = biological target: Muscarinic acetylcholine receptor M1 (Homo sapiens) (UniProt P11229); experiment: Cholinergic receptor muscarinic 1 (CHRM1) small molecule antagonists, cell-based qHTS assay (AID 1963588); note: nearly all actives have a fitted effect of over 40% in size
Chain of Muscarinic acetylcholine receptor M1 (Homo sapiens) (P11229 whole entry, looked up): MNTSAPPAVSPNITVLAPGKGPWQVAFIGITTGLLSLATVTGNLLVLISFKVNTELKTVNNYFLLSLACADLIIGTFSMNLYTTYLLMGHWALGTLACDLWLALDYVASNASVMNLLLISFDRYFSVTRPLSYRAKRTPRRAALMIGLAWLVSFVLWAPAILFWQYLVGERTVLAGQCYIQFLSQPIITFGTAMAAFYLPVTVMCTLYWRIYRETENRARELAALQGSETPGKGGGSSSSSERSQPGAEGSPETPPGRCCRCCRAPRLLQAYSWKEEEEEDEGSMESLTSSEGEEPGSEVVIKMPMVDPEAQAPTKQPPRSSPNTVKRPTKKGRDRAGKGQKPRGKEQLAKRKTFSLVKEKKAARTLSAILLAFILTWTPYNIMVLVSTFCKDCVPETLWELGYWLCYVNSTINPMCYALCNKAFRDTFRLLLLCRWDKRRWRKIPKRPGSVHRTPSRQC
How it was run: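 Compounds were tested at 15 concentrations in three independent runs. Dye-loaded CHRM1-CHO cells were exposed 5 min at room temperature before stimulation by acetylcholine added at 50nM. Intracellular calcium was read kinetically on FDSS for 3 min.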

[13] = cAMP Responsive Elements (CRE) small molecule agonists, cell-based qHTS assay (AID 1963590)
How it was run: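 Cells carrying a CRE-driven beta-lactamase reporter (HEK 293T) are seeded, incubated overnight (18 h), and treated with test compounds for 3 h at 37 C; reporter activity is then detected with a FRET substrate after 2 h at room temperature.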

[14] = cAMP Responsive Elements (CRE) small molecule antagonists, cell-based qHTS assay (AID 1963591; active = well fitted inhibition curve with a large enough effect in the signal ratio in the repeat runs, not every such curve was filed as active; the % refers to the signal ratio)
How it was run: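 Cells (CRE-bla HEK 293T, DMEM with 10% dialyzed FBS and 25 mM HEPES) are seeded and incubated 18 h. Compounds are added with NKH477 agonist at 0.25 uM final for 3 h, then FRET substrate for 2 h.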

[15] = biological target: Beta-2 adrenergic receptor (Homo sapiens) (UniProt P07550); experiment: Adrenergic beta2 receptor (ADRB2) small molecule antagonists, cell-based qHTS assay (AID 1963592); note: series mostly up to about 92 µM; nearly all actives have a fitted effect of over 50% in size
Chain of Beta-2 adrenergic receptor (Homo sapiens) (P07550 whole entry, looked up): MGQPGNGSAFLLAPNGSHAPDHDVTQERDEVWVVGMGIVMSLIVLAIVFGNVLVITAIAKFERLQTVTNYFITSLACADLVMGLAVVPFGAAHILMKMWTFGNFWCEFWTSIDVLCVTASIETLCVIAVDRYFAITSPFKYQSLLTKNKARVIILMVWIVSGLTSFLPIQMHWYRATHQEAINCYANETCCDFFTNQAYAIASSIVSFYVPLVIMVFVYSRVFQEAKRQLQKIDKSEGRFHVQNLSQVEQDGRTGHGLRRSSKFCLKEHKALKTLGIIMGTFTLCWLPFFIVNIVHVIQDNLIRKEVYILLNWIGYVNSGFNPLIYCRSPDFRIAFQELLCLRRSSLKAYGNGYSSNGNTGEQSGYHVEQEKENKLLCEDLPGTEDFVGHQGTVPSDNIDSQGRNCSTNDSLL
How it was run: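 Assay format: CHO-ADRB2 cells, 18-20hr seeding at 37C/5% CO2, then compound plus 1nM isoproterenol agonist mix for 0.5hr RT. Homogeneous time-resolved fluorescence cAMP detection after 1hr, expressed as 665/615 nm ratio.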

[16] = biological target: D(2) dopamine receptor (Homo sapiens) (UniProt P14416); experiment: Dopamine D2 receptor (DRD2) small molecule agonists, cell-based qHTS assay (AID 1963594); note: nearly all actives have a fitted effect of over 35% in size
Chain of D(2) dopamine receptor (Homo sapiens) (P14416 whole entry, looked up): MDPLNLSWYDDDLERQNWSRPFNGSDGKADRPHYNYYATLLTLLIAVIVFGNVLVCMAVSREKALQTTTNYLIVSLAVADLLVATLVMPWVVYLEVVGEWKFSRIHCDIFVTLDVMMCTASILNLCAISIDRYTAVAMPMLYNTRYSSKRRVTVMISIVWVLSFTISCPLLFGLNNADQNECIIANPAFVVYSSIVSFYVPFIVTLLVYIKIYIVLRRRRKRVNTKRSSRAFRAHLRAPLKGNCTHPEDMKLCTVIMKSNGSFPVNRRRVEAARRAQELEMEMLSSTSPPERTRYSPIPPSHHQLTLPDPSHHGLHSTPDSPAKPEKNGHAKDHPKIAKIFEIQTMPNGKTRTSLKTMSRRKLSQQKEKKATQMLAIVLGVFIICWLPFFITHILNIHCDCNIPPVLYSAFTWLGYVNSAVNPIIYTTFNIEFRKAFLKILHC
How it was run: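 HEK293 cells stably expressing DRD2 were cultured 24 h at 37 C, then given Ro20-1724 (0.1 mM final) and compounds for 10 min at room temperature. NKH477 (200nM) was then added for 30 min. cAMP was read by HTRF.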

[17] = p53 small molecule agonists, cell-based qHTS assay: qHTS cell viability counter screen (AID 1963581); note: nearly all actives have a fitted effect of over 45% in size
How it was run: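 Viability was counter-screened in parallel with the p53 agonist reporter by measuring intracellular ATP luminescence in the same HCT-116 p53RE-bla wells after 16 h compound treatment at 37 C.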

[18] = biological target: Muscarinic acetylcholine receptor M1 (Homo sapiens) (UniProt P11229); experiment: Cholinergic receptor muscarinic 1 (CHRM1) small molecule agonists, cell-based qHTS assay (AID 1963589); note: nearly all actives have a fitted effect of over 35% in size
How it was run: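 Cells were plated and incubated 18 h at 37 C/5% CO2, loaded with calcium dye for 1 h at 37 C, then treated with compounds in DMSO. Fluorescence was recorded kinetically at 1 sec intervals.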

[19] = biological target: D(2) dopamine receptor (Homo sapiens) (UniProt P14416); experiment: Dopamine D2 receptor (DRD2) small molecule antagonists, cell-based qHTS assay (AID 1963595; active = well fitted inhibition curve with a large enough effect in the signal ratio in the repeat runs, with a control signal flat; the % refers to the signal ratio)
How it was run: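 Antagonist mode in DRD2-HEK293 cells: after compound addition with 0.1 mM Ro20-1724, cells received quinpirole (12 nM) and NKH477 (200 nM) for 30 min at room temperature; HTRF cAMP read after 1 h detection.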

[20] = biological target: Beta-2 adrenergic receptor (Homo sapiens) (UniProt P07550); experiment: Adrenergic beta2 receptor (ADRB2) small molecule agonists, cell-based qHTS assay (AID 1963593);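 note: CHO cells stably overexpressing human ADRB2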
How it was run: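 CHO cells stably over-expressing ADRB2 were plated overnight at 37C, then dosed with compounds plus a stimulation mix containing 100uM IBMX and 25uM Ro-20-1724 for 0.5hr at room temperature. cAMP was measured by HTRF competition, 1hr.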

## CN(C)CCCN(C)CCCN(C)C
[1]
  Potency: inactive
[2]
  Potency: inactive
[3]
  Potency: inactive
[4]
  Potency: inactive
[5]
  Potency: inactive
[6]
  Potency: inactive
[7]
  Potency: inactive
[8]
  Potency: inactive
[9]
  Potency: inactive
[10]
  Potency: inactive
[11]
  Potency: inactive
[12]
  Potency: inactive
[13]
  Potency: inactive
[14]
  Potency: inactive
[15]
  Potency: inactive
[16]
  Potency: inactive

## O=P(O)(OCc1ccccc1)OCc1ccccc1
[1]
  Potency: inactive
[2]
  Potency: inactive
[3]
  Potency: inactive
[4]
  Potency: inactive
[5]
  Potency: inactive
[6]
  Potency: inactive
[7]
  Potency: inactive
[17]
  Potency: inactive
[9]
  Potency: inactive
[10]
  Potency: inactive
[11]
  Potency: inactive
[12]
  Potency: inactive
[18]
  Potency: inactive
[13]
  Potency: inactive
[14]
  Potency: inactive
[15]
  Potency: inactive
[16]
  Potency: inactive
[19]
  Potency: inactive

## O=C(O)c1cccc(C(F)(F)F)c1
[1]
  Potency: inactive
[2]
  Potency: inactive
[3]
  Potency: inactive
[4]
  Potency: inactive
[5]
  Potency: inactive
[6]
  Potency: inactive
[7]
  Potency: inactive
[8]
  Potency: inactive
[17]
  Potency: inactive
[9]
  Potency: inactive
[10]
  Potency: inactive
[11]
  Potency: inactive
[12]
  Potency: inactive
[13]
  Potency: inactive
[15]
  Potency: inactive
[20]
  Potency: inactive
[16]
  Potency: inactive
[19]
  Potency: inactive

## C=CCCC=C
[1]
  Potency: inactive
[2]
  Potency: 70.5 µM (active)
[3]
  Potency: inactive
[4]
  Potency: inactive
[5]
  Potency: inactive
[6]
  Potency: inactive
[7]
  Potency: inactive
[8]
  Potency: inactive
[10]
  Potency: inactive
[11]
  Potency: inactive
[12]
  Potency: inactive
[18]
  Potency: inactive
[13]
  Potency: inactive
[14]
  Potency: inactive
[15]
  Potency: inactive
[20]
  Potency: inactive
[16]
  Potency: inactive
[19]
  Potency: inactive

## C=C(C)C(=O)OCCC[Si](Cl)(Cl)Cl
[1]
  Potency: inactive
[2]
  Potency: inactive
[3]
  Potency: inactive
[4]
  Potency: inactive
[5]
  Potency: inactive
[6]
  Potency: inactive
[7]
  Potency: inactive
[8]
  Potency: inactive
[17]
  Potency: inactive
[9]
  Potency: inactive
[10]
  Potency: inactive
[11]
  Potency: inactive
[12]
  Potency: inactive
[18]
  Potency: inactive
[14]
  Potency: inactive
[15]
  Potency: inactive
[20]
  Potency: inactive
[16]
  Potency: inactive
[19]
  Potency: inactive

## Cc1ccc(Nc2ccc(O)c3c2C(=O)c2ccccc2C3=O)cc1
[1]
  Potency: inactive
[2]
  Potency: inactive
[3]
  Potency: inactive
[4]
  Potency: inactive
[5]
  Potency: inactive
[6]
  Potency: inactive
[7]
  Potency: inactive
[8]
  Potency: inactive
[9]
  Potency: inactive
[10]
  Potency: inactive
[11]
  Potency: inactive
[12]
  Potency: inactive
[18]
  Potency: inactive
[13]
  Potency: inactive
[14]
  Potency: inactive
[15]
  Potency: inactive
[20]
  Potency: inactive
[16]
  Potency: inactive
[19]
  Potency: inactive

## CCCCCCCCCCCCCCCC(=O)OC
[1]
  activity change, negative = cytotoxicity: 3.99% [at 19 µM] (inactive)
[2]
  activity, positive = activation: 0.79% [at 19 µM] (inactive)
[3]
  activation: -2.17% [at 15.8 µM] (inactive)
[4]
  activation: 0.455% [at 11.8 µM] (inactive)
[5]
  activation: 0.811% [at 13.5 µM] (inactive)
[6]
  activation: 0.588% [at 13.6 µM] (inactive)
[7]
  activity change, negative = cytotoxicity: -1.62% [at 13.5 µM] (inactive)
[8]
  activity change, negative = cytotoxicity: -0.0573% [at 13.5 µM] (inactive)
[17]
  activity change, negative = cytotoxicity: 2.56% [at 13.5 µM] (inactive)
[9]
  activation: -4.84% [at 13.5 µM] (inactive)
[10]
  activity, negative = inhibition: -2.95% [at 12.7 µM] (inactive)
[11]
  activation: -0.493% [at 15.9 µM] (inactive)
[18]
  activation: -0.393% [at 15.8 µM] (inactive)
[13]
  activation: -0.453% [at 19 µM] (inactive)
[14]
  activity change, negative = inhibition: -6.58% [at 18.9 µM] (inactive)
[15]
  activity change, negative = inhibition: 5.87% [at 19 µM] (inactive)
[16]
  activation: 0.309% [at 19 µM] (inactive)
[19]
  activity change, negative = inhibition: -0.0877% [at 18.9 µM] (inactive)

## Cn1cnc([N+](=O)[O-])c1Sc1ncnc2nc[nH]c12
[1]
  Potency: inactive
[2]
  Potency: 27.1 µM (active) and inactive
[3]
  Potency: inactive
[4]
  Potency: inactive
[5]
  Potency: inactive
[6]
  Potency: inactive
[7]
  Potency: inactive
[8]
  Potency: inactive
[17]
  Potency: inactive
[13]
  Potency: inactive
[14]
  Potency: inactive
[16]
  Potency: inactive
[19]
  Potency: inactive
